From PubChem BioAssay
Unmarked numbers belong to inactive results.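 The calls were made as follows: active = inhibition of the reporter signal at or above 50%; inactive = inhibition below 50%.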

Experiment: TLR3 IRF3 reporter activation blockers – cell-based, poly I:C stimulus, luciferase, 10K MLSCN set, primary screen (AID 602277)
Conditions: HEK293-TLR3 RL24 IRF3 luciferase reporter, at 10 µM, hits give high values
Work on `Cc1cc(C)n(C(=O)C23CC4CC(CC(C4)C2)C3)n1` yielded an inhibition of 17.9%. `Nc1nc2n(n1)C(c1cccc(Cl)c1)CC(c1ccc(F)cc1)N2` (stereo not given) gave an inhibition of 25.8%. `O=C(Nc1ccc(N2CCCC2)cc1)c1ccc(Br)o1` showed an inhibition of -152%. In the case of `CCOC(=O)c1cccc(NC(=O)C2CCN(S(=O)(=O)c3cccs3)CC2)c1`, the inhibition is reported as 5.8%. `CC(=O)C1=C(C)OC(N)=C(C#N)C1c1ccncc1` (stereo not given) showed an inhibition of 16.8%. With `O=C(CN1CCN(C2CCCCC2)CC1)Nc1ccccc1-c1ccccc1` the inhibition was 24.7%. `CC1(C)Cc2c(c(=S)nc(-c3ccccc3)n2CCO)CO1` gave an inhibition of 23.5%. Work on `COCCCNC(=O)CC1Oc2ccccc2NC1=O` (stereo not given) yielded an inhibition of 33.9%. Molecule `CC1(C)CC(=O)CC(C)(C)N1OC(=O)c1ccccn1` has an inhibition of 25.3%. For `O=C1OC(N2CCN(c3ccccn3)CC2)c2ccccc21` (stereo not given), the inhibition was 12%. `c1cncc(-c2nc3c4ccccc4nc(N4CCC(N5CCCCC5)CC4)n3n2)c1` showed an inhibition of 30%. Work on `C=Cn1c(N2CCOCC2)nc2c1c(=O)[nH]c(=O)n2C` yielded an inhibition of 20.4%. `CC(C)(C)C1=Nn2c(nnc2-c2n[nH]c3c2CCC3)SC1` showed an inhibition of 15.7%. `CCCCc1nc2ccccc2n2cc3c(=O)n(C)c(=O)n(C)c3c12` gave an inhibition of 28.9%. `O=C(NC1CCCCC1)N(Cc1ccc(F)cc1)Cc1nc2ccccc2c(=O)[nH]1` gave an inhibition of 29%. Molecule `Cc1ccc(S(=O)(=O)CC(=O)N2CCCCCC2)cc1` has an inhibition of -15.4%. `O=C(NCC1COc2ccccc2O1)c1ccc(NC(=O)c2ccco2)cc1` (stereo not given) gave an inhibition of 20%. With `CCOC(=O)N1CCN(Cc2nc3c(c(=O)[nH]c(=O)n3C)n2Cc2cc(C)ccc2C)CC1` the inhibition was 27.4%. Work on `CCOC(=O)N1CCC(N2C(=O)c3ccccc3C2Nc2cccnc2)CC1` (stereo not given) yielded an inhibition of -4.54%. Molecule `O=c1/c(=C/c2ccco2)sc2nc(-c3ccccc3Br)nn12` has an inhibition of 18.1%. Work on `CCOc1cc(NC(=O)c2ccccn2)c(OCC)cc1NC(=O)CC(C)C` yielded an inhibition of -24.5%. In the case of `CC1(C)CC(=O)C=C(NCCN2CCN(C(=O)Nc3ccccc3)CC2)C1`, the inhibition is reported as -0.835%. `Cc1ccccc1CN1CCN(C(=O)c2cccc(F)c2)CC1` gave an inhibition of 12%. `Cn1c(=O)[nH]c(=O)c2c1nc(N1CCCCCC1)n2CCCSc1nc2ccccc2o1` gave an inhibition of 9.47%. `COc1cccc(C2CC(c3ccccc3)n3ncnc3N2)c1` (stereo not given) gave an inhibition of 33.2%. `C=CCNC(=O)c1ccc(Cl)cc1Cl` gave an inhibition of 23.8%. With `COc1ccccc1NC(=O)NC1(C(=O)N2CCC(O)CC2)CCCCC1` the inhibition was 2.89%. In the case of `Nc1scc(-c2ccncc2)c1Cl`, the inhibition is reported as -65.9%. In the case of `CC1CCCN(S(=O)(=O)c2ccc(C(=O)Nc3nnc(-c4ccccc4Cl)o3)cc2)C1` (stereo not given), the inhibition is reported as 25.9%. Work on `CCOc1ccccc1OCCn1nnc2ccccc21` yielded an inhibition of -3.68%. Work on `COc1ccc(CCN2C(=O)CCC2(C)C(=O)NCc2cccnc2)cc1OC` (stereo not given) yielded an inhibition of 7.83%. `COC(=O)c1ccccc1S(=O)(=O)N(CCCO)Cc1cc2c(C)ccc(C)c2[nH]c1=O` gave an inhibition of 27.6%. Molecule `CCCCn1c(CN(C)Cc2ccccc2)nc2c1c(=O)n(C)c(=O)n2C` has an inhibition of -58.3%. Molecule `CCn1c(SCC(=O)c2ccc(Cl)cc2)nnc1-c1ccoc1C` has an inhibition of 5.26%. `Cn1c(=N)c(S(=O)(=O)c2ccccc2)cc2c(=O)n3ccccc3nc21` gave an inhibition of -10.5%. `CN(CC(=O)N1CCCCC1)S(=O)(=O)c1cccc2cccnc12` gave an inhibition of 25.4%. `O=C(NCc1ccc2c(c1)OCO2)C1CCC(CNc2c(N3CCCCC3)c(=O)c2=O)CC1` (stereo not given) showed an inhibition of 24.7%. For `Cn1c(=O)c2c(nc(NCC3CCCO3)n2C)n(C)c1=O` (stereo not given), the inhibition was 6.02%. With `Cc1cc2ccccc2n1CCNC(=O)c1ccc(S(=O)(=O)N2CCOCC2)cc1` the inhibition was 30%. `CNC(=O)NCCN1CCCC1=O` showed an inhibition of 11.8%.
